Assay outcomes from PubChem.
A selection: hits, their analogues and other compounds. The true share with any hit is near 0.97%.
GASC-1 inh: inhibitors of GASC-1 histone demethylase, primary screen, biochemical, fluorescence, DELFIA europium. Lysine-specific demethylase 4C (Homo sapiens), Q9H3R0. GST-JMJD2C(1-420) H3K9me3 demethylation. inhibition, % at 2.35 µM. 0.069% of 330,000 active. AID 2099, 2009;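 active = more than half of a compound's replicate wells show inhibition beyond 50%, single wells judged on their own value; inconclusive = some, but no more than half, of replicates pass 50% inhibition; inactive = no replicate passes 50% inhibition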;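 note: signal counts dimethyl H3K9 product captured on neutravidin plate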
Target sequence (Q9H3R0 1-420 limits assumed): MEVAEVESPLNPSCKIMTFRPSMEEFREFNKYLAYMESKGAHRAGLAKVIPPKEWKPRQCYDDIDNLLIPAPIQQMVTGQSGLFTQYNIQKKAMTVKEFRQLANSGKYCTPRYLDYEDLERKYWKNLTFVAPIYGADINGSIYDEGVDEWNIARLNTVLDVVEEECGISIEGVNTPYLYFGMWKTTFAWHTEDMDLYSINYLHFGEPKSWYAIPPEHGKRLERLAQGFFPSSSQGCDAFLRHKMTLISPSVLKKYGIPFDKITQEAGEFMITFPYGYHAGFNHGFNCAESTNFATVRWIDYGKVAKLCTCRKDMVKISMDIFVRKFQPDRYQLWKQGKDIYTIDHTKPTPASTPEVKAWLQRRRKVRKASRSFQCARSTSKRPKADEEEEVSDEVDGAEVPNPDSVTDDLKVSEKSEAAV
CIT2 TOR yeast: modulators of CIT2-GFP expression in yeast, primary screen, S. cerevisiae, GFP fusion, multiplex flow cytometry, MLPCN library; S. cerevisiae CIT2-GFP strain, 3 h; 100 means same as DMSO wells; GFP response vs DMSO, % at 10 µM; 0.065% of 320,000 active; AID 2029, 2009;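 active = GFP response relative to DMSO above a set limit, near the screen mean plus 3 SD, cut at about 150% in these data; inconclusive = Fewer than 70 cells measured for a yeast strain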;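 note: ratio of well median GFP fluorescence to mean of DMSO wells on the plate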
LAP4-GFP MLPCN: modulators of LAP4-GFP expression in yeast, primary screen, S. cerevisiae, multiplex flow cytometry, MLPCN library; 3 h; median GFP as percent of DMSO wells; GFP response vs DMSO, % at 10 µM; 0.34% of 320,000 active;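 active = GFP response vs DMSO above a set limit, about the screen mean plus 3 SD, cut at about 150% in these data; inconclusive = under 70 cell events counted for the yeast strain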
AGP1 TOR yeast: modulators of AGP1-GFP expression in yeast TOR pathway, primary screen, cell-based, multiplex flow cytometry, S. cerevisiae, MLPCN library. 3 h; GFP as percent of DMSO wells. 0.02% of 320,000 active. GFP response vs DMSO, % at 10 µM;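 active = GFP response relative to DMSO above a set limit, near screen average plus 3 SD, cut at about 150% in these data; inconclusive = fewer than 70 cells counted for the yeast strain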;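 note: median GFP channel fluorescence of the gated AGP1 strain per well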
MEP2-GFP yeast: modulators of MEP2-GFP levels in yeast, primary screen, S. cerevisiae, multiplex flow cytometry, MLPCN library; S. cerevisiae MEP2-GFP strain, 3 h; 100% = DMSO control level; GFP response vs DMSO, % at 10 µM; 0.51% of 330,000 active;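 active = GFP response versus DMSO above a set limit, roughly screen mean plus 3 SD, cut at about 180% in these data; inconclusive = fewer than 70 cells counted for a yeast strain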;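 note: median GFP fluorescence of the barcode-gated MEP2-GFP cells per well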
RPL19A TOR yeast: RPL19A-GFP expression modulators in yeast, primary screen, cell-based, S. cerevisiae, multiplex flow cytometry, MLPCN | percent response vs DMSO, % at 10 µM | AID 2025, 2009 | S. cerevisiae RPL19A-GFP strain, 3 h; stronger effect = lower value | 0.3% of 330,000 active;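 active = percent response vs DMSO below 50%; inconclusive = fewer than 70 events counted for the yeast strain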;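 note: median channel GFP fluorescence of the barcoded RPL19A-GFP strain; lower means less RPL19A-GFP as with rapamycin TOR inhibition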
A number is an active result; i = inactive; ? = inconclusive; nt = not tested or not shown; [ ] = another dose, or the depositor's remark.

SMILES	GASC-1 inh	CIT2 TOR yeast	LAP4-GFP MLPCN	AGP1 TOR yeast	MEP2-GFP yeast	RPL19A TOR yeast
CCn1c(=O)c(C)nn2c3ccccc3nc12	i	i	i	i	i	i
S=c1[nH]nc(NCCCN2CCOCC2)s1	i	i	i	i	327	i
COc1cccc(CC(=O)Nc2ncc(C)s2)c1	i	?	i	?	190[may fluoresce violet]	45[may fluoresce violet]
O=C(CSc1n[nH]c(=O)n1Cc1ccccc1)Nc1ccc(F)c(F)c1F	i	?	i	i	779.9[may fluoresce violet]	46.6[may fluoresce violet]
CN(C)c1ccc(N=Cc2nc(-c3ccccc3)oc2O)cc1	i	i	i	i	i	i
O=C(COCc1cc(-c2ccc3c(c2)OCO3)on1)N1CCN(c2ccccc2)CC1	i	i	i	i	i	i
O=C(/C=C/c1ccc(Cl)cc1)c1ccc([N+](=O)[O-])o1	i	?	i	?	279[may fluoresce violet]	42[may fluoresce violet]
Cc1cc(C=C2C(=O)c3ccccc3C2=O)c(C)n1-c1cccc(C(=O)O)c1	i	i	i	i	214	i
Cc1cc(-c2ccc(N=Nc3c(S(=O)(=O)O)cc4cc(S(=O)(=O)O)cc(N)c4c3O)c(C)c2)ccc1N=Nc1c(S(=O)(=O)O)cc2cc(S(=O)(=O)O)cc(N)c2c1O	nt	i	400[may fluoresce red]	i	i	?
C[C@H](CO)N1C[C@H](C)[C@@H](CN(C)S(=O)(=O)c2ccccc2)Oc2c(NC(=O)CCC(F)(F)F)cccc2C1=O	53	nt	nt	nt	nt	nt
C=CCNC(=O)COC(=O)COc1ccc(Cl)cc1	i	i	i	i	i	i
COc1cccc(CNc2nnnn2C)c1OC	i	i	i	i	i	i
CN1CCN(S(=O)(=O)c2ccc(NC(=O)c3ccc(Br)o3)cc2)CC1	i	?	i	?	394[may fluoresce violet]	21[may fluoresce violet]
COc1cc(/C=C2\N=C(C)OC2=O)cc(Cl)c1OC(C)=O	i	i	i	i	i	i
N#C/C(=C\c1c(N2CCN(c3ccccc3)CC2)nc2ccccn2c1=O)C(N)=O	i	i	i	i	260	41
CCOc1ccc(CCNC(=O)CCc2nnc3ccc(N4CCCCC4)nn23)cc1OCC	i	i	i	i	i	i
CC(C)(CO)CNC(=O)CCc1nnc(-c2ccc(-c3ccccc3)cc2)o1	i	i	i	i	i	i
COc1ccccc1C(=O)NNC(=O)C(=O)Nc1cccc(Cl)c1C	i	i	263	i	i	i
O=C(Nc1ncn[nH]1)c1ccccc1Br	i	?	i	?	185[may fluoresce violet]	48[may fluoresce violet]
COc1nccc(NCc2ccccc2)c1C#N	i	i	i	i	i	i
CN(C)c1ccc(CNS(=O)(=O)c2csc(C(N)=O)c2)cc1	i	?	i	i	i	33.4[may fluoresce violet]
CN(C)S(=O)(=O)c1ccc(C(=O)NCC(C)(C)CN=C2NS(=O)(=O)c3ccccc32)cc1	i	i	i	i	i	i
Cn1c(Sc2ccc(Cl)cc2)c(C=O)c2ccccc21	i	i	i	nt	i	i
Cc1cc(=O)[nH]c(SCc2csc(-c3ccccc3)n2)n1	i	?	i	i	298[may fluoresce violet]	i
COc1ccc(NC(=S)NCCCCCC(=O)C[N+](=O)[O-])cc1	i	i	251	i	i	i
SMILES	GASC-1 inh	CIT2 TOR yeast	LAP4-GFP MLPCN	AGP1 TOR yeast	MEP2-GFP yeast	RPL19A TOR yeast
O=C(NCCCN1CCOCC1)c1cnccn1	i	i	i	i	i	i
COC(=O)c1ccccc1NC(=O)c1cc(-c2cccs2)on1	i	i	i	i	i	i
COc1cccc(C(=O)NNC(=O)C(=O)Nc2cccc(Cl)c2C)c1	i	i	i	i	i	i
Fc1ccc(C2CC(c3ccccc3)n3ncnc3N2)cc1 (centres undefined)	i	i	181	161	i	i
N#Cc1c(-c2ccncc2)c2c([nH]c1=O)-c1ccccc1OC2	i	?	i	?	224[may fluoresce violet]	27[may fluoresce violet]
N#Cc1cc2cc3c(cc2nc1SCC(=O)N1CCOCC1)OCO3	i	i	i	i	i	i
CC(OC(=O)COc1ccc(C#N)cc1)C(=O)Nc1ccc(Cl)cn1 (centres undefined)	?	i	i	i	i	i
CN1CCc2c(sc(NC(=O)C3CCCN3S(=O)(=O)c3ccc(Cl)s3)c2C(N)=O)C1 (centres undefined)	i	i	i	i	i	i
O=C1/C(=C/c2ccco2)SC(=S)N1CCC(=O)N1CCCCC1CCO (centres undefined)	i	i	i	i	i	i
CC1=C(C(=O)OCC2CCCO2)C(c2ccncc2)C2=C(CC(C)(C)CC2=O)N1 (centres undefined)	i	?	i	i	216[may fluoresce violet]	i
COCCCn1c(O)c(/C=C2\N=C(C#N)C(=Nc3ccc(C)cc3)O2)sc1=S	i	?	i	?	756[may fluoresce violet]	41[may fluoresce violet]
Cc1noc2ncnc(Sc3ccc(Br)cc3)c12	i	i	163	i	i	i
O=c1oc(-c2ccccc2F)nc2c1cnn2-c1ccccc1	i	i	i	i	i	i
O=C(Nc1ccc(S(=O)(=O)N2CCCC2)cc1)c1ccc(CN2CCOCC2)cc1	i	?	i	i	483[may fluoresce violet]	i
CCN(CC)c1ccc(/C=C/c2nc3ccccc3s2)cc1	i	i	i	i	206	i
CCC(C)n1c(=O)c2sccc2n2c(CCCC(=O)N3CCC(C(N)=O)CC3)nnc12 (centres undefined)	i	i	i	i	i	i
COc1ccc(CC2(CO)CCN(Cc3cnn(C)c3C)CC2)cc1	i	?	167[may fluoresce violet]	?	i	14[may fluoresce violet]
O=C1c2cccc3cccc(c23)C(=O)N1OS(=O)(=O)c1ccc(Br)cc1	i	i	i	i	i	i
CCOc1ccc(NC(=O)CN(C)C(=O)c2ccccc2SCc2c(C)noc2C)cc1OCC	i	i	i	i	i	i
Cc1nn(C)cc1C(C)NC(=O)c1cc(COc2ccc(F)c(F)c2)on1 (centres undefined)	i	i	i	i	202	i
COCCOC(=O)C1=C(C)NC2=C(C(=O)CC(C)(C)C2)C1c1cccnc1 (centres undefined)	i	i	i	i	i	i
C/C(=N\NC(=O)c1cc(Br)ccc1O)c1ccccn1	i	i	i	i	i	i
CN(C)N=C1c2cc(S(=O)(=O)N3CCOCC3)ccc2-c2ccc(S(=O)(=O)N3CCOCC3)cc21	i	?	i	?	269[may fluoresce violet]	47[may fluoresce violet]
COc1ccc(/C=C/C(=O)c2c(O)cc(C)oc2=O)c(OC)c1	i	i	i	i	i	i
O=C(O)c1ccc(SCc2cnc(Cl)s2)cc1	i	i	178.8	i	i	i
Cc1noc(/C=C/c2cccnc2)c1[N+](=O)[O-]	i	i	161.3	i	i	i
N=C1S/C(=C\c2ccco2)C(=O)N1c1ccc2c(c1)OCO2	i	i	i	i	i	i
O=C(Nc1ccc(NC(=O)c2cccs2)cc1)c1cccs1	i	i	i	i	i	i
COc1ccc(CC2(CO)CCN(Cc3ccncc3)CC2)cc1	i	i	i	i	i	i
CCOc1cc(/C=C2\C(=O)ON=C2c2ccccc2)cc(Br)c1O	i	i	i	i	i	i
